# In PMC13541613, “GHT-SELEX demonstrates unexpectedly high intrinsic sequence specificity and complex DNA binding of many human transcription factors”:
# What was measured:
# Assay in all cases: HT-SELEX; 20 mM HEPES pH 7, 140 mM KCl, 5 mM NaCl, 1 mM K2HPO4, 2 mM MgSO4, 100 uM EGTA, ZnSO4, 0.1% Tween20; room temperature, 1 h; high values mean tight binding
# Settings in all cases: protein: ivt; tags: eGFP (N-terminal); dsDNA, one strand shown
# [1] = target: ZNF721 full-length (Homo sapiens, UniProt Q8TF20-2 1-923)
# Outline: (§1)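 Bead-immobilised tagged transcription factor (full-length or DNA-binding-domain fragment), made in HEK293 lysate or cell-free extract, was incubated with a randomized 40-base DNA library. Binding was for 1 h at room temperature in HEPES/KCl low-stringency buffer with Tween20. After washing and heat elution, bound DNA was PCR-amplified over successive cycles and Illumina-sequenced (~3 million 60 bp reads per sample). Binding signal is a relative k-mer count in selected reads; higher means tighter binding.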
# [2] = target: ZNF721 DBD1 (Homo sapiens, UniProt Q8TF20-2 29-461)
# Outline: as §1
# [3] = target: ZNF721 DBD2 (Homo sapiens, UniProt Q8TF20-2 395-923)
# Outline: as §1
# ZNF721 full-length, sequence (Q8TF20 other isoform, or with tags, fused parts or gaps): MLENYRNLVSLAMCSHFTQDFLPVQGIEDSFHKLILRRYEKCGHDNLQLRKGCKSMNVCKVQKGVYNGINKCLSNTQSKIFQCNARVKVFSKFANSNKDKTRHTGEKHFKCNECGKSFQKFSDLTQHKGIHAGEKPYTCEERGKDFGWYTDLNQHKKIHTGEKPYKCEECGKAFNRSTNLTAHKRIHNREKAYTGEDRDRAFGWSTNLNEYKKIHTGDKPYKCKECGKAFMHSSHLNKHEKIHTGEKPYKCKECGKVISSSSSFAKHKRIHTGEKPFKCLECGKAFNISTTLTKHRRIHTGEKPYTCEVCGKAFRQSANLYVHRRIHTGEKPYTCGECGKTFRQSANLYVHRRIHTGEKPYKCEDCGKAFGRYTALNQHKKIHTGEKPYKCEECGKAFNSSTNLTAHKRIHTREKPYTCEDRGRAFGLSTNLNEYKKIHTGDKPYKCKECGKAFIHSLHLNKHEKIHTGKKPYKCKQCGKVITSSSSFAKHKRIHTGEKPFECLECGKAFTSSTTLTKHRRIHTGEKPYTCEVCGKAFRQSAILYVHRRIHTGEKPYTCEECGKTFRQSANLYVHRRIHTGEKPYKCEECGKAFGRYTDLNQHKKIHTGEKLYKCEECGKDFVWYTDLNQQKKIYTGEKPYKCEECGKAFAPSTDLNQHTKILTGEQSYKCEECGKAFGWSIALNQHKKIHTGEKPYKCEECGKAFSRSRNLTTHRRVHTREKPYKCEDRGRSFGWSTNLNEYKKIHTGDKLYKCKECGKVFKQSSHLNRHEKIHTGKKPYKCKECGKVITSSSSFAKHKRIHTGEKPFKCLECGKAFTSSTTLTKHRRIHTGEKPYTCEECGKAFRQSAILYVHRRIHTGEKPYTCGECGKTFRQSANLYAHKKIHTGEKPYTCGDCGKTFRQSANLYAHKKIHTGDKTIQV
# ZNF721 DBD1, sequence (Q8TF20 17-449): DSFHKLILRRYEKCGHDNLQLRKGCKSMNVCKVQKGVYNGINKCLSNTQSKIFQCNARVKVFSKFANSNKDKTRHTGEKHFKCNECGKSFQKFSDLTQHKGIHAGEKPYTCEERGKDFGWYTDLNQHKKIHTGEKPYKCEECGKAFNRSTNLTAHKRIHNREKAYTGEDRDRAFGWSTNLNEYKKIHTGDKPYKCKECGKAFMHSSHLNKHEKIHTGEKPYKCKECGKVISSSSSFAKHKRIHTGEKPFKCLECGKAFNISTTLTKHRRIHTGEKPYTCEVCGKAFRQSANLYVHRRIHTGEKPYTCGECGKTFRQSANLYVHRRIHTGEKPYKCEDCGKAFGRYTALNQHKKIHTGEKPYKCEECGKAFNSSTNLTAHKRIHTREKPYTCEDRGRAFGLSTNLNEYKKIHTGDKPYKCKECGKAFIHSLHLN
# ZNF721 DBD2, sequence (Q8TF20 383-911): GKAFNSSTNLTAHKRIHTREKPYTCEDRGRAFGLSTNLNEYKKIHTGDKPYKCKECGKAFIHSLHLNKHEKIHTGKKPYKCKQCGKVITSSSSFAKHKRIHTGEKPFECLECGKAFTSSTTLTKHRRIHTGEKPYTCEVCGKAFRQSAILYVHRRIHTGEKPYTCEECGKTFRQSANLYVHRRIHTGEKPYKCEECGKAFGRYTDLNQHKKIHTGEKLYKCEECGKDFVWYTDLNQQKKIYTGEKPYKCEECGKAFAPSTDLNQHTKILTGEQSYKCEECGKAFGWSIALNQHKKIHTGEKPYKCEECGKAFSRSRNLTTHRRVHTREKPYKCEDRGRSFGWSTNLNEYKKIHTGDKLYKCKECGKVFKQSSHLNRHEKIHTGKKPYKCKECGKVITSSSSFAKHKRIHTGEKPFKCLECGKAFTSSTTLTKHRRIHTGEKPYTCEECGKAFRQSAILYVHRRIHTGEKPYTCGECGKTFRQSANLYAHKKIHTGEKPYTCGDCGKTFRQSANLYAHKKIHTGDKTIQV
Sequence,binding signal [1] [relative 10-mer count],binding signal [2] [relative 10-mer count],binding signal [3] [relative 10-mer count]
CTTCATACTC,0.167,0.271,0.00132
ACCCCCCTCC,0.142,0.00624,0.00336
AAGCAGCATG,0.115,0.0017,0.137
CCCCGCCACC,0.266,0.0105,0.00336
AGGGGGAGGG,0.145,0.00752,0.00515
GCCCCACCCA,0.13,0.00404,0.00515
AAACAGCATG,0.284,0.00101,0.345
CCTCCGCCCC,0.161,0.00789,0.003
CCACCTACCC,0.112,0.00527,0.00455
CAAACAAGCA,0.102,0.00362,0.063
CCCCACCCCC,0.447,0.0179,0.00419
CCCACAACCC,0.106,0.00431,0.00348
CAGCCCCCCC,0.103,0.00284,0.0267
CCTACCCACC,0.124,0.00546,0.0101
CCCACCCGCC,0.216,0.00794,0.00539
CCCAACCCCA,0.132,0.00459,0.00372
CCCCCTCCGC,0.124,0.00725,0.00372
CCGCCCACCA,0.143,0.00477,0.00156
CCACCCTCCA,0.123,0.00587,0.00815
CACCACCCAC,0.206,0.0105,0.0119
CCGCCCCCAC,0.178,0.00821,0.0036
TAAAAAAACA,0.162,0.00234,0.134
AAAAAGCAGT,0.497,0.0214,0.383
GCTTTTTTTA,0.176,0.0317,0.0453
CACCACCGCC,0.103,0.00454,0.00324
GGGGAGGGGA,0.125,0.00674,0.0036
CCACCATCCC,0.162,0.0055,0.00443
CCACACCACC,0.135,0.0055,0.00623
CCGCGCCCCC,0.115,0.00427,0.0018
CAAAAAAACA,0.365,0.00349,0.263
